Test results reported in the supplement of paper PMC10849652.
About 7,900 targets were measured; listed, in parts, are those with a hit and a random draw of the rest. About 0.6% of all pairs of compound and target were hits.

Experiments:
Experiment in all cases: log2 fold change, soluble protein after heating vs DMSO (PISA); higher = thermal stabilisation; K562 cells, 10 uM, 30 min; active = over 0.2 and 3.5 SD of the protein, either way, in both replicates (recomputed)
[1] = compound: COC1=CC=C(C=C1)CN2C=CC3=C2C=C(C=C3)C(=O)NO
Outline: (§1)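 K562 cells at 2×10^6 cells/mL were treated for 30 min with 10 μM compound, and aliquots were heated for 3 min over 48°C-58°C before pooling. Extraction used PBS with 0.5% NP-40 at 4°C, and soluble protein was the supernatant after 21,000xg for 90 min, measured by TMTpro 16plex LC-MS/MS with channel sums equalised. Thermal stability values, relative to control samples and from duplicates, are log2 fold changes.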

[2] = compound: CON(C)C(=O)N1N=C(c2cc(F)ccc2F)S[C@@]1(CCCN)c1ccccc1 [filanesib]
Outline: as §1

[3] = compound: CO[C@H]1C[C@@H]2CC[C@@H](C)[C@@](O)(O2)C(=O)C(=O)N2CCCC[C@H]2C(=O)O[C@H]([C@H](C)C[C@@H]2CC[C@H](n3cnnn3)[C@H](OC)C2)CC(=O)[C@H](C)/C=C(\C)[C@@H](O)[C@@H](OC)C(=O)[C@H](C)C[C@H](C)/C=C/C=C/C=C/1C [zotarolimus]
Outline: as §1

[4] = compound: COc1cc(C(=O)O)ccc1NC(=O)[C@@H]1N[C@@H](CC(C)(C)C)[C@](C#N)(c2ccc(Cl)cc2F)[C@H]1c1cccc(Cl)c1F [idasanutlin]
Outline: as §1

[5] = compound: COc1cc(Nc2ncc3c(n2)-c2ccc(Cl)cc2C(c2c(F)cccc2OC)=NC3)ccc1C(=O)O [alisertib]
Outline: as §1

[6] = compound: COc1cc2nc(-c3cc(F)ccc3O)nc(N[C@@H]3CNC[C@H]3C(C)(C)O)c2cc1OC
Outline: as §1

[7] = compound: COc1cc2ncnc(Nc3ccc(F)c(Cl)c3)c2cc1OCCCN1CCOCC1 [gefitinib]
Outline: as §1

[8] = compound: COc1cccc2cc(-c3nc([C@H]4CC[C@H](C(=O)O)CC4)n4ncnc(N)c34)[nH]c12
Outline: as §1

[9] = compound: CS(=O)(=O)CCNCc1ccc(-c2ccc3ncnc(Nc4ccc(OCc5cccc(F)c5)c(Cl)c4)c3c2)o1 [lapatinib]
Outline: as §1

[10] = compound: CS(=O)(=O)N1CCN(Cc2cc3nc(-c4cccc5[nH]ncc45)nc(N4CCOCC4)c3s2)CC1 [pictilisib]
Outline: as §1

[11] = compound: CS(=O)(=O)c1ccc(-c2cnc(N)c(C(=O)Nc3ccccc3)n2)cc1
Outline: as §1

[12] = compound: C[C@@H](Oc1cc(-c2cnn(C3CCNCC3)c2)cnc1N)c1c(Cl)ccc(F)c1Cl [crizotinib]
Outline: as §1

[13] = compound: C[C@@H]1COCCN1C2=NC(=NC(=C2)C3(CC3)S(=O)(=O)C)C4=C5C=CNC5=CC=C4
Outline: as §1

[14] = compound: C[C@H](C1=CC=C(C=C1)C(=O)NC2=C3C=CNC3=NC=C2)N
Outline: as §1

[15] = compound: C[C@H](Nc1ncnc2nc[nH]c12)c1cc2cccc(Cl)c2c(=O)n1-c1ccccc1 [duvelisib]
Outline: as §1

[16] = compound: Cc1cc(Nc2cc(CN3CCOCC3)c3nc(C)c(Cc4ccc(Cl)cc4F)n3n2)n[nH]1 [gandotinib]
Outline: as §1

[17] = compound: Cc1cc(Nc2cc(N3CCN(C)CC3)nc(Sc3ccc(NC(=O)C4CC4)cc3)n2)n[nH]1 [tozasertib]
Outline: as §1

[18] = compound: Cc1cc(SCc2sc(-c3ccc(C(F)(F)F)cc3)nc2C)ccc1OCC(=O)O
Outline: as §1

[19] = compound: Cc1ccc(-n2nc(C(C)(C)C)cc2NC(=O)Nc2ccc(OCCN3CCOCC3)c3ccccc23)cc1 [doramapimod]
Outline: as §1

[20] = compound: Cc1ccc(C(=O)N(CCCN)[C@@H](c2nc3cc(Cl)ccc3c(=O)n2Cc2ccccc2)C(C)C)cc1 [ispinesib]
Outline: as §1

Measured: log2 fold change

GNAS (UniProt Q5JWF2)
inactive: [1] -0.048 | [2] 0 | [3] -0.03 | [4] -0.048 | [5] -0.09 | [6] 0.052 | [7] 0.108 | [8] -0.077 | [9] 0.02 | [10] 0.051 | [11] 0.049 | [12] 0.047 | [13] 0.039 | [14] -0.031 | [15] 0.07 | [16] -0.034 | [17] -0.026 | [18] 0.003 | [19] 0.007 | [20] -0.141

HNRNPK isoform 2 (UniProt P61978)
inactive: [1] 0.008 | [2] -0.001 | [3] -0.022 | [4] -0.011 | [5] -0.004 | [6] -0.035 | [7] 0.051 | [8] 0.049 | [9] -0.016 | [10] 0.004 | [11] -0.01 | [12] 0.072 | [13] 0.074 | [14] -0.028 | [15] 0.036 | [16] -0.108 | [17] -0.021 | [18] 0.052 | [19] -0.064 | [20] -0.025

FANCD2 isoform 1 (UniProt Q9BXW9)
Chain of UniProt Q9BXW9 (Q9BXW9 whole entry, looked up): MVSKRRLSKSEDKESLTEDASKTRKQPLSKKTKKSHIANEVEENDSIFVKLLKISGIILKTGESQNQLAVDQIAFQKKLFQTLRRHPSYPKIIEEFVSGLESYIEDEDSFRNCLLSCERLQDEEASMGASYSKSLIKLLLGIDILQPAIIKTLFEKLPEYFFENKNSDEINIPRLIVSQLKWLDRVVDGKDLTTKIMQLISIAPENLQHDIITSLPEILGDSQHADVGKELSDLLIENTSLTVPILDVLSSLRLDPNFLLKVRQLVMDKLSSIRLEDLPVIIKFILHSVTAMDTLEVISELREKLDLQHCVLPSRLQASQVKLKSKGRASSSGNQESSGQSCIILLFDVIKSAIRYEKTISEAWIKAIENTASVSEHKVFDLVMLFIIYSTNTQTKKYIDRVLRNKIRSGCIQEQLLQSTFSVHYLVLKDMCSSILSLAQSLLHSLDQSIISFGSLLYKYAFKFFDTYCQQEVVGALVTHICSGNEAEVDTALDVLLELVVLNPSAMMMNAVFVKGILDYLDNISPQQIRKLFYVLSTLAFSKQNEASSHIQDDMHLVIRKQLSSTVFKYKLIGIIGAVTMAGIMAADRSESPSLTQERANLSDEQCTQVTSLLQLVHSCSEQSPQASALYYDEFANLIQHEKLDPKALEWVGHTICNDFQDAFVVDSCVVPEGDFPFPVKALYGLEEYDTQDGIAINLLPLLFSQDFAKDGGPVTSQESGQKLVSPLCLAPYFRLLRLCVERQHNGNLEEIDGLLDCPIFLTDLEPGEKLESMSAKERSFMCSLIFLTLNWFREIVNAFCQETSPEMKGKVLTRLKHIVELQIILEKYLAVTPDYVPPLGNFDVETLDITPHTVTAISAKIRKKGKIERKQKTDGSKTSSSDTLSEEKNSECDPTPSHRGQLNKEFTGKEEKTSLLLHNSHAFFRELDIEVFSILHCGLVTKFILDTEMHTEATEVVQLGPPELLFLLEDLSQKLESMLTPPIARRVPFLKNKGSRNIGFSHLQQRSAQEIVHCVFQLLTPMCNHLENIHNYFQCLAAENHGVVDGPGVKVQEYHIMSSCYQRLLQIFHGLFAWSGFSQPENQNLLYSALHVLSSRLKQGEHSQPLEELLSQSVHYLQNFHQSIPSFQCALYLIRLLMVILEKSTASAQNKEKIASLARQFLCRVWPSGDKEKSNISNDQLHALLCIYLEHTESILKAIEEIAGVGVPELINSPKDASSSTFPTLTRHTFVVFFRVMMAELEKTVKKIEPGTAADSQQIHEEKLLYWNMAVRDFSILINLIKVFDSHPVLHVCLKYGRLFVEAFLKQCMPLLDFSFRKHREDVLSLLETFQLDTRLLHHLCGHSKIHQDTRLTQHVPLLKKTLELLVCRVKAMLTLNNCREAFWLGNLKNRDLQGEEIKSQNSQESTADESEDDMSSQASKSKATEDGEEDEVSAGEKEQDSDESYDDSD
inactive: [1] 0.054 | [2] -0.078 | [3] -0.007 | [4] -0.062 | [5] -0.037 | [6] 0.053 | [7] -0.033 | [8] 0.031 | [9] -0.025 | [10] 0.123 | [11] -0.056 | [12] -0.052 | [13] 0.127 | [14] -0.014 | [15] -0.014 | [16] -0.135 | [17] 0.003 | [18] 0.034 | [19] 0.004 | [20] -0.096

HRAS (UniProt P01112)
inactive: [1] 0.008 | [2] -0.023 | [3] -0.049 | [4] 0.075 | [5] -0.157 | [6] -0.044 | [7] 0.021 | [8] -0.015 | [9] 0.076 | [10] 0.012 | [11] -0.064 | [12] 0.18 | [13] -0.129 | [14] -0.057 | [15] -0.025 | [16] 0.068 | [17] -0.149 | [18] -0.077 | [19] -0.032 | [20] 0.22

HEXA (UniProt P06865)
Chain of UniProt P06865 (P06865 whole entry, looked up): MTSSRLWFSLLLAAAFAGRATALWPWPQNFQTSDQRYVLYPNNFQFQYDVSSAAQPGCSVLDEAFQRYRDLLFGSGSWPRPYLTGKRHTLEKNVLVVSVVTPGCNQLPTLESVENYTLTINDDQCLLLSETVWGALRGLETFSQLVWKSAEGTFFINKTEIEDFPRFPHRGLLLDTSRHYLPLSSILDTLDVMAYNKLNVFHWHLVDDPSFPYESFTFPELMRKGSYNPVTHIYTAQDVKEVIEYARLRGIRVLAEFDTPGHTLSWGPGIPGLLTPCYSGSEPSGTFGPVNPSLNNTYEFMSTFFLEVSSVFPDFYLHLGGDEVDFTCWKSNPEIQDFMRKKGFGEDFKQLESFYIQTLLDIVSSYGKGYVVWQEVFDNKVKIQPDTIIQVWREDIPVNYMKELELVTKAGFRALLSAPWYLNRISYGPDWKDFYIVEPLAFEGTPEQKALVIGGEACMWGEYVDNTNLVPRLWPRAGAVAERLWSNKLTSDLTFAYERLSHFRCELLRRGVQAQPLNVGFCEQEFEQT
inactive: [1] 0.028 | [2] -0.066 | [3] -0.015 | [4] -0.012 | [5] -0.095 | [6] 0.01 | [7] -0.005 | [8] 0.035 | [9] 0 | [10] 0.03 | [11] 0.016 | [13] 0.02 | [14] -0.015 | [15] 0.049 | [16] 0.015 | [17] 0.002 | [18] -0.02 | [19] -0.016 | [20] -0.124
active: [12] -0.785

FARS2 (UniProt O95363)
Chain of UniProt O95363 (O95363 whole entry, looked up): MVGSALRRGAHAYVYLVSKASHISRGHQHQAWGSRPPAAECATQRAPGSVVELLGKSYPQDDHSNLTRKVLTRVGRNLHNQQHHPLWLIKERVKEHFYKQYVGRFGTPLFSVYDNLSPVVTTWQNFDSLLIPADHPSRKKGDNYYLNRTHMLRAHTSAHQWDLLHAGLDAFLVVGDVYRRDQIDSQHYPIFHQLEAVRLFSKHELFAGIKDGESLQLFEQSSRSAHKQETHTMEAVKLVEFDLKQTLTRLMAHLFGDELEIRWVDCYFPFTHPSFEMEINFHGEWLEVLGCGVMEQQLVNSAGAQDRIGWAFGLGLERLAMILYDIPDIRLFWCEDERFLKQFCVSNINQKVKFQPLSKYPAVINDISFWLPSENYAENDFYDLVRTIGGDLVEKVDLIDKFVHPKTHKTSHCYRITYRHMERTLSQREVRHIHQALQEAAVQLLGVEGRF
inactive: [1] -0.171 | [2] -0.122 | [3] -0.049 | [4] -0.076 | [5] 0.137 | [6] 0.033 | [7] -0.114 | [8] 0.113 | [9] -0.061 | [10] 0.071 | [11] 0.004 | [12] -0.043 | [13] 0.088 | [14] 0.041 | [15] 0.073 | [16] -0.021 | [17] 0.045 | [18] 0.06 | [19] -0.023 | [20] -0.157

GABARAPL2 (UniProt P60520)
Chain of UniProt P60520 (P60520 whole entry, looked up): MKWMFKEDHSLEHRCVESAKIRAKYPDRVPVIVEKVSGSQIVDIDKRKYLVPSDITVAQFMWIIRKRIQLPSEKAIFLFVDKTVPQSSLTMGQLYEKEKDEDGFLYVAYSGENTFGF
inactive: [1] 0.185 | [2] -0.01 | [3] -0.036 | [4] -0.072 | [5] 0.016 | [6] 0.033 | [7] -0.014 | [8] 0 | [9] -0.006 | [10] -0.059 | [11] 0.081 | [12] -0.178 | [13] 0.036 | [14] 0.006 | [15] 0.053 | [16] 0.039 | [17] 0.031 | [18] 0.005 | [19] -0.073 | [20] -0.151

HSPA8 (UniProt P11142)
Chain of UniProt P11142 (P11142 whole entry, looked up): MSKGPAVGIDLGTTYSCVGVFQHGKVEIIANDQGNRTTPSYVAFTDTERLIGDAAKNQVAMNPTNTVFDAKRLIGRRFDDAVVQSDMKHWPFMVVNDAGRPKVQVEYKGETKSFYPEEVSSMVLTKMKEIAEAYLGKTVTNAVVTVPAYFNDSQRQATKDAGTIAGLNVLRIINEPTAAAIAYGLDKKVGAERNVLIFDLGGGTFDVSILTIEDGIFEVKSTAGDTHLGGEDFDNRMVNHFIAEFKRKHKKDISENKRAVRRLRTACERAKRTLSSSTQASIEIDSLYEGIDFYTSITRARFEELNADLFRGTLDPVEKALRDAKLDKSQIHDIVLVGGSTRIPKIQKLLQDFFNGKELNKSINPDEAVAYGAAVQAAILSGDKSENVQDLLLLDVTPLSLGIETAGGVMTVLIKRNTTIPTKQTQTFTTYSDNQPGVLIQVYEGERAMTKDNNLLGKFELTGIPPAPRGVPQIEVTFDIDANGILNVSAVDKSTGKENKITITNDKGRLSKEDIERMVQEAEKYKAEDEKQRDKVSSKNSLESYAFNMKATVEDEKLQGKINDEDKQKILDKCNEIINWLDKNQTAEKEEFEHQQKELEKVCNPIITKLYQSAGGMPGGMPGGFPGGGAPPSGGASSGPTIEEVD
inactive: [1] -0.008 | [2] -0.035 | [3] 0.005 | [4] 0.018 | [5] -0.036 | [6] -0.004 | [7] 0.018 | [8] -0.012 | [9] -0.018 | [10] -0.039 | [11] 0.003 | [12] 0.039 | [13] -0.048 | [14] -0.009 | [15] -0.026 | [16] 0.014 | [17] 0.01 | [18] -0.003 | [19] -0.008 | [20] 0.028

HNRNPH2 (UniProt P55795)
inactive: [1] 0.003 | [2] 0.033 | [3] 0.079 | [4] 0.001 | [5] 0.058 | [6] -0.231 | [7] 0.02 | [8] -0.079 | [9] 0.057 | [10] -0.021 | [11] 0.029 | [12] -0.171 | [13] 0.096 | [14] -0.023 | [15] 0.054 | [16] 0.06 | [17] 0.113 | [18] 0.177 | [19] -0.024 | [20] -0.159

GGT7 (UniProt Q9UJ14)
Chain of UniProt Q9UJ14 (Q9UJ14 whole entry, looked up): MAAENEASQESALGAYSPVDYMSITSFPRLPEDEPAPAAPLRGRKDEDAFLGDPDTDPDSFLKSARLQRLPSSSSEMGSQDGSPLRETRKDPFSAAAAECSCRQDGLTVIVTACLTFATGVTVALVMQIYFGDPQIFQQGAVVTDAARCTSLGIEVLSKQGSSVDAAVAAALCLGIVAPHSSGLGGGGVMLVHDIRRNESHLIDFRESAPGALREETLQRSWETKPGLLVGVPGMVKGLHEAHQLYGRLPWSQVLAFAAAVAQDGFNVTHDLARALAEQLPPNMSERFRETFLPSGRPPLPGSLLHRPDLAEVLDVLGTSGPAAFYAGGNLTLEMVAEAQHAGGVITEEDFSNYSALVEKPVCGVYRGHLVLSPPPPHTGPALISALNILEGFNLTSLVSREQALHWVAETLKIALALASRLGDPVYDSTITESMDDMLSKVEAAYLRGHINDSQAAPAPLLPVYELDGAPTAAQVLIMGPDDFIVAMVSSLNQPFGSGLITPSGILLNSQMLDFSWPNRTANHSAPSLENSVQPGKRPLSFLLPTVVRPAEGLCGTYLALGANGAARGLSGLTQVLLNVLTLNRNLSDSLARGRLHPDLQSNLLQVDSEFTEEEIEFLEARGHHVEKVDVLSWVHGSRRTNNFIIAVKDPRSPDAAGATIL
inactive: [1] 0.044 | [2] 0.081 | [3] -0.03 | [4] -0.039 | [5] -0.07 | [6] -0.098 | [7] 0.055 | [8] 0.05 | [9] -0.062 | [10] 0.143 | [11] 0.035 | [12] 0.013 | [13] -0.128 | [14] 0.013 | [15] -0.045 | [16] -0.03 | [17] -0.049 | [18] -0.091 | [19] 0.023 | [20] -0.032

FAM91A1 (UniProt Q658Y4)
inactive: [1] -0.081 | [2] -0.059 | [3] 0.029 | [4] -0.044 | [5] -0.076 | [6] -0.003 | [7] -0.013 | [8] 0.035 | [9] 0.045 | [10] -0.047 | [11] -0.11 | [12] -0.006 | [13] 0.192 | [14] -0.034 | [15] -0.008 | [16] -0.08 | [17] 0.022 | [18] -0.001 | [19] -0.012 | [20] 0.014

HADHB (UniProt P55084)
inactive: [1] 0.248 | [2] 0.094 | [3] 0.038 | [4] -0.263 | [5] -0.026 | [6] 0.217 | [7] 0.17 | [8] -0.085 | [9] 0.086 | [10] 0.383 | [11] -0.087 | [12] 0.109 | [13] 0.099 | [14] -0.023 | [15] 0.229 | [16] 0.083 | [17] -0.112 | [18] 0.138 | [19] 0.167 | [20] 0.199

FDPS (UniProt P14324)
Chain of UniProt P14324 (P14324 whole entry, looked up): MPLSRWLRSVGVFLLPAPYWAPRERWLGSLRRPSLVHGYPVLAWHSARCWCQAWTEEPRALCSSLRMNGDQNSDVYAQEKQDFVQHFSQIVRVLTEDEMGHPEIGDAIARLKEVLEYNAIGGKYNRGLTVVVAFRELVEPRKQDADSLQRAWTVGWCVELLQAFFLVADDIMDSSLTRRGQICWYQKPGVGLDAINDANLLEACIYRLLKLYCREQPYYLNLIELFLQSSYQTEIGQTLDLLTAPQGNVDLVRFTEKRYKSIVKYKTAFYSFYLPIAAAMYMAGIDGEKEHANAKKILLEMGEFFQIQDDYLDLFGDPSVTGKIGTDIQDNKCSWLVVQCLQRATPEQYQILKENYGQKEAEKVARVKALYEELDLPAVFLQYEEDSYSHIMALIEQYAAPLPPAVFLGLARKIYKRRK
inactive: [1] 0.048 | [2] -0.246 | [3] 0.019 | [4] -0.063 | [5] 0.066 | [6] 0.118 | [7] -0.047 | [8] 0.009 | [9] -0.018 | [10] -0.076 | [11] 0.07 | [13] 0.073 | [14] 0.117 | [15] 0.059 | [16] -0.091 | [17] -0.193 | [18] 0.222 | [19] 0.004
active: [12] -0.768 | [20] -0.493

GOLPH3 (UniProt Q9H4A6)
Chain of UniProt Q9H4A6 (Q9H4A6 whole entry, looked up): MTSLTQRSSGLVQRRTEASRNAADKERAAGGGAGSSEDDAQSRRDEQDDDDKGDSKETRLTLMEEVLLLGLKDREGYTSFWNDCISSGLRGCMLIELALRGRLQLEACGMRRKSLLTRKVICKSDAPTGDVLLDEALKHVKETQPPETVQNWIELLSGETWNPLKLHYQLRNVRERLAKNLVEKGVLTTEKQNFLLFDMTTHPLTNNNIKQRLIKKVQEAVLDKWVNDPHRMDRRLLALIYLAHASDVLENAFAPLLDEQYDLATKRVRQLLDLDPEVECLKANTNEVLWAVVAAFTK
active: [20] 0.379
inactive: [1] 0.011 | [2] -0.03 | [3] 0.048 | [4] -0.057 | [5] -0.024 | [6] 0.131 | [7] 0.023 | [8] 0.012 | [9] -0.055 | [10] -0.051 | [11] -0.028 | [12] 0.176 | [13] 0.006 | [14] -0.038 | [15] 0.047 | [16] -0.112 | [17] 0.024 | [18] 0.012 | [19] -0.011

GLUL (UniProt P15104)
inactive: [1] 0.11 | [2] 0.002 | [3] -0.154 | [4] 0.032 | [5] -0.013 | [6] -0.061 | [7] 0.01 | [9] -0.032 | [10] -0.001 | [11] -0.07 | [12] 0.008 | [14] 0.062 | [15] 0.035 | [16] -0.014 | [17] -0.014 | [18] -0.047 | [19] -0.126 | [20] 0.005
active: [8] -0.225 | [13] -0.267

GATA1 (UniProt P15976)
Chain of UniProt P15976 (P15976 whole entry, looked up): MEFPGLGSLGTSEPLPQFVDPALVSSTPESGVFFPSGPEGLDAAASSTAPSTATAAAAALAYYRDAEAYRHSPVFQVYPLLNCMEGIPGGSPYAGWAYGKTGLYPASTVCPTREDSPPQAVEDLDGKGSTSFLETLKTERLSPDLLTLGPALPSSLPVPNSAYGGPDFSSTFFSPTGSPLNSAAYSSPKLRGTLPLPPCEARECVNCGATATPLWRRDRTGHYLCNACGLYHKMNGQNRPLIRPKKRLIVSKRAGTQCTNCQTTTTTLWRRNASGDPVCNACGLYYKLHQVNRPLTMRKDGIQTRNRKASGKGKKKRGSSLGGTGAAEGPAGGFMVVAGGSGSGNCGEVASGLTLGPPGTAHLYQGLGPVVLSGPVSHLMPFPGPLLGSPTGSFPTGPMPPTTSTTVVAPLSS
inactive: [1] -0.023 | [2] 0.001 | [3] -0.05 | [4] -0.034 | [5] 0.02 | [6] 0.07 | [7] 0.014 | [8] -0.087 | [9] 0.008 | [10] -0.021 | [11] 0.03 | [12] 0.16 | [13] -0.032 | [14] 0.046 | [15] -0.061 | [16] 0.112 | [17] 0.031 | [18] -0.071 | [19] 0.017 | [20] -0.063
